COUP-TFII inh – NR2F2 transcriptional activity inhibitors, primary screen, cell-based, luciferase reporter, HEK293T, luminescence. COUP transcription factor 2 (Homo sapiens), P24468. HEK293T NGFI-A luciferase reporter. inhibition, % at 8.6 µM. 370,000 tested, 0.7% active;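 active = inhibition above a per-plate cutoff, mean inhibition of test wells between control levels plus 3 SD, cut at about 38% in these data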;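 also: cells cotransfected with COUP-TFII expression vector driving the NGFI-A reporter; 0% = median of COUP-TF2 test wells and 100% = reporter-only cells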
NCOA3 inh – SRC3 coactivator transcriptional activity inhibitors, primary screen, cell-based, luminescence; Nuclear receptor coactivator 3 (Homo sapiens), Q9Y6Q9; HEK293 GAL4-SRC3 luciferase reporter; inhibition, % at 3.6 µM; 360,000 tested, 0.17% active;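 active = inhibition above a per-campaign cutoff, the mean of all compounds plus 3 SD, cut at about 60% in these data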;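 also: 0% = DMSO-treated cells and 100% = gossypol-treated cells at 36 µM; higher means less SRC3-driven luciferase light from the GAL4 reporter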
NCOA1 inh – SRC1 coactivator transcriptional activity inhibitors, primary screen, cell-based, luminescence; Nuclear receptor coactivator 1 (Homo sapiens), Q15788; HEK293 GAL4-SRC1 luciferase reporter; inhibition, % at 3.6 µM; 360,000 tested, 0.12% active; AID 588354, 2011;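 active = inhibition above the campaign mean plus 3 SD, with each screening campaign given its own cutoff, cut at about 60% in these data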;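 also: 0% = DMSO treated cells and 100% = gossypol at 36 µM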
SRC2 inh – inhibition of GAL4-SRC2 driven luciferase reporter, primary screen, SRC2 inhibitor project, cell-based, luminescence; HEK293 GAL4-SRC2 luciferase reporter; 370,000 tested, 0.17% active; inhibition, % at 9 µM;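 active = inhibition above the mean inhibition of all tested compounds plus 3 SD, set per campaign, cut at about 52% in these data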;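 also: 0% = DMSO treated cells and 100% = cells given Gossypol at 36 µM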
Target sequence (Q15596 whole entry, looked up, the tested form may be a part): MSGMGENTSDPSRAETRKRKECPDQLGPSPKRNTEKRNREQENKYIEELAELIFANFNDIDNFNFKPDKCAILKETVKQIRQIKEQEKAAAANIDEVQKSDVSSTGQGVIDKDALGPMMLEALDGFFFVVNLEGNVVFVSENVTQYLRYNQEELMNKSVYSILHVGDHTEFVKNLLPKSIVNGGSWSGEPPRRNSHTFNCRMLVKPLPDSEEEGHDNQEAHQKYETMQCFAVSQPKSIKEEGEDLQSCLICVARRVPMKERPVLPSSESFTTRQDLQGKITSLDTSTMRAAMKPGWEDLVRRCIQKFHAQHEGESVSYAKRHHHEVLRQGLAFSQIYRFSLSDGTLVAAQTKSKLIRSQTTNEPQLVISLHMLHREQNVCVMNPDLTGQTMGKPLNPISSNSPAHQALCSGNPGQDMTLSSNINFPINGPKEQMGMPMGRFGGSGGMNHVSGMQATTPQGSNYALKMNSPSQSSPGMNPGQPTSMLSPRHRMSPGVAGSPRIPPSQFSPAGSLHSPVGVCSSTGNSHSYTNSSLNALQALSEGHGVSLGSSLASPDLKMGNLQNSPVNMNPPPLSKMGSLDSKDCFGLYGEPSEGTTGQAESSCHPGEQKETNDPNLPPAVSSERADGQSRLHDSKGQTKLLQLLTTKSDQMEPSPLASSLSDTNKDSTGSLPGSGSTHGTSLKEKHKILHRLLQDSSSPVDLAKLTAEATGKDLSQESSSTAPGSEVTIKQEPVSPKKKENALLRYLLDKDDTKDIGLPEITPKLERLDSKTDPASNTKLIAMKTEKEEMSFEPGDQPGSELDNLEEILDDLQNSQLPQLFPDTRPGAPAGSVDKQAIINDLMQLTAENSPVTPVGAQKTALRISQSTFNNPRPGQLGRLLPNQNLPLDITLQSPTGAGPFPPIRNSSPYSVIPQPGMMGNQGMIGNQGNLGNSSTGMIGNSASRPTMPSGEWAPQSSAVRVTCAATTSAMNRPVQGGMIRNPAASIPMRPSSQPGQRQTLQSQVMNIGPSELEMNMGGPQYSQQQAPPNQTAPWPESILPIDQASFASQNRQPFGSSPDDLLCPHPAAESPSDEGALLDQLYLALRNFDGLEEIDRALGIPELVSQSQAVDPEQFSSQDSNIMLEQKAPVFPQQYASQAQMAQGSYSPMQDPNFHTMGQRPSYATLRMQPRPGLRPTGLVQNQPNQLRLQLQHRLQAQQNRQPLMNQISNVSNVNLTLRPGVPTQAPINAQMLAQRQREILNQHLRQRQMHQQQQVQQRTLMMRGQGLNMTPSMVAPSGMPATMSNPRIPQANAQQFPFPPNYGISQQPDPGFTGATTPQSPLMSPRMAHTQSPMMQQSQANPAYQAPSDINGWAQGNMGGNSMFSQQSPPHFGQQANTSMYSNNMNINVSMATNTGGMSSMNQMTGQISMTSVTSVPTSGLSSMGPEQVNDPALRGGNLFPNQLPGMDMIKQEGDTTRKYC
NR5A2 inv ag – LRH-1 (NR5A2) inverse agonists, primary screen, cell-based, luminescence, HEK293T, StAR-luciferase reporter | Nuclear receptor subfamily 5 group A member 2 (Homo sapiens), O00482 | LRH-1 transfected, 24 h | inhibition, % at 3.6 µM | 360,000 tested, 0.13% active | AID 602396, 2012;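 active = inhibition above the mean inhibition of all tested compounds plus 3 SD, cut at about 73% in these data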;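 also: 0% = DMSO wells and 100% = reporter-only cells lacking LRH-1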
Gli-Sufu antag – Gli-Sufu pathway antagonists, primary screen, luciferase luminescence, Sufu-KO-LIGHT cells, uHTS; 340,000 tested, 0.74% active; inhibition, % at 5 µM; Sufu-KO-LIGHT fibroblasts, Gli luciferase reporter luminescence;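 active = inhibition above about 55%, limit read from the data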;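 also: 0% = DMSO-treated cells and 100% = wells with medium but no cells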
VP16 Luc counter – Gal4-VP16 luciferase reporter inhibitors, counter-screen for COUP-TFII antagonist project, cell-based, luminescence, HEK293; inhibition, % at 8.5 µM; shares compounds with COUP-TFII inh; 2,500 tested, 25% active; AID 687007, 2013; in the data active = inhibition above about 13%
COUP-TFII conf – NR2F2 transcriptional activity inhibitors, confirmation, cell-based, luciferase reporter, HEK293, triplicate | AID 687008, 2013 | shares compounds with COUP-TFII inh | HEK293 NGFI-A luciferase reporter, luminescence | inhibition, % at 8.5 µM | 2,500 tested, 45% active;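 active = mean inhibition over three repeats above a set limit taken from the earlier primary screen, cut at about 38% in these data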;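 also: 100% = cells given the luciferase reporter alone without the COUP-TF2 vector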
Numbers without * were called inactive; . = no result shown. Sampled rows, rich in hits. Any-hit rate of the full collection: about 1.3%.

SMILES | COUP-TFII inh | NCOA3 inh | NCOA1 inh | SRC2 inh | NR5A2 inv ag | Gli-Sufu antag | VP16 Luc counter | COUP-TFII conf
CCN(CC)S(=O)(=O)c1ccc(/C=C/C(=O)Nc2ccc(Br)cc2F)cc1 | 56* | 41 | 25 | 26 | 33 | 21 | 0 | 70*
COCCCN1C(=O)[C@H](CC(=O)N2CCCC2)[C@]2(C(=O)OC)CCCCC=C12 | -10 | . | . | 2 | . | . | . | .
Cc1cccc(Nc2nc(-c3c(C)nc4ccccn34)cs2)c1 | 53* | 37 | 11 | 8 | 18 | 49 | -6 | 44*
COc1ccc2[nH]c3c(c(=O)c2c1)CCCC3 | 9 | 7 | 10 | -7 | -20 | . | . | .
CN(CC(=O)Nc1ccc(Cl)c(C(F)(F)F)c1)C(=O)Cc1n[nH]c(=O)c2ccccc12 | 46* | 16 | -13 | 28 | -22 | 11 | -5 | 10
N=c1c2c(n(Cc3ccccc3)c3c1CCC3)CCC2 | 41* | 40 | 23 | 10 | 52 | -4 | 9 | 37
c1ccc(CN2CCC(N3CCN(Cc4ccc5c(c4)OCO5)CC3)CC2)cc1 | 38* | 5 | -15 | 17 | 23 | 5 | 1 | 8
CCOCCCNC(=O)C(NC(=O)c1ccc(NC(C)=O)cc1)c1ccc(Cl)cc1 (stereo unspecified) | -8 | -7 | 2 | 5 | 11 | 4 | . | .
CCC(=O)N(C1=C(NC(C)C)C(=O)c2ccccc2C1=O)C(C)C | 3 | 4 | 8 | -7 | 12 | 8 | . | .
Cc1ccc(-c2cc(-c3nnc(SCC(=O)NC4CCCCC4)n3N)[nH]n2)cc1 | -11 | . | . | -74 | . | . | . | .
Cc1nn(Cc2noc(C(=O)NCC3CCCO3)n2)c(C)c1Br (stereo unspecified) | -6 | -50 | -17 | 5 | 6 | -1 | . | .
O=C(Nc1ccc(Oc2ccccc2)cc1)c1csc([C@@H]2C[C@H](O)[C@@H](CO)O2)n1 | 52* | -1 | 9 | -6 | 24 | . | -17 | 27
Cc1cc(=O)oc2cc(OCC(=O)OCC(=O)Nc3ccccc3Br)ccc12 | 55* | 16 | -6 | -18 | 11 | -2 | -9 | 1
O=C(/C=C/c1ccc(S(=O)(=O)N2CCOCC2)cc1)Nc1ccc(F)c(F)c1F | 15 | 8 | -16 | 4 | -5 | 10 | . | .
CC(=O)c1ccc(NS(=O)(=O)c2ccc(C(C)(C)C)cc2)cc1 | 14 | 18 | -11 | -14 | -2 | 18 | . | .
COc1ccccc1-c1ccc(OCCCN2CCC(C(O)(c3ccccc3)c3ccccc3)CC2)cc1 | -2 | . | . | 4 | . | . | . | .
COCCN(C(=O)CCC(=O)Nc1nccs1)C(C(=O)NC(C)(C)C)c1ccc(C)cc1 (stereo unspecified) | 60* | 0 | -13 | 76* | -25 | -9 | -1 | -5
CN(Cc1ccccc1)C(=O)c1ccc(NC(=O)Cc2ccc(NC(=O)C3CCCN(C(=O)CCc4ccccc4)C3)cc2)cc1 (stereo unspecified) | 75* | 23 | 25 | 8 | 42 | 29 | 8 | 70*
O=C(CSc1nnc(-c2ccccc2)n1Cc1ccco1)Nc1ccc(OCc2ccccc2)cc1 | -6 | . | . | -10 | . | . | . | .
O=C(c1ccccc1)c1ccc(Cn2cc(-c3ccccc3)nn2)cc1 | 38* | -21 | -7 | 0 | -12 | 23 | -79 | 10
CCCNC1=C(N(C(C)=O)c2cccc(F)c2)C(=O)c2ccccc2C1=O | 57* | 40 | 28 | 58* | 79* | 85* | 12 | -2
CCOC(=O)CSc1nc2ccc(NC(=O)CSc3nnnn3Cc3ccccc3)cc2s1 | 16 | 2 | 12 | 2 | 9 | -20 | . | .
O=C(CSc1nnc(-c2cccs2)o1)Nc1cc(Cl)cc(Cl)c1 | -50 | . | . | -44 | . | . | . | .
CCCC1CCC2(CCCN2CCOC(=S)Nc2ccccc2OC)CC1 (stereo unspecified) | 51* | . | . | . | . | . | 2 | 8
O=C(NCCCc1ccccc1)[C@H](CO)NC1(C(=O)NCCc2c[nH]c3ccccc23)CCCCC1 | 15 | . | . | . | . | . | . | .
SMILES | COUP-TFII inh | NCOA3 inh | NCOA1 inh | SRC2 inh | NR5A2 inv ag | Gli-Sufu antag | VP16 Luc counter | COUP-TFII conf
Clc1ccc(CSc2nnc(-c3ccc4c(c3)OCO4)o2)cc1 | 0 | -18 | -8 | -2 | 3 | 0 | . | .
CCOC(=O)Nc1ccc2c(c1)N(C(=O)CN1CCN(CCO)CC1)c1ccccc1CC2 | 7 | -5 | 6 | -12 | -5 | 7 | . | .
O=C(CN1C(=O)c2ccccc2S1(=O)=O)c1ccc2c(c1)OCCCO2 | 100* | 93* | 93* | 93* | 93* | 96* | 93* | 109*
C[C@H]1[C@@H](OC(=O)NCc2ccccc2)CC[C@@]23CCCN2C(=O)CCC[C@@H]13 | 3 | . | . | . | . | . | . | .
Fc1ccccc1-c1csc(-c2cccnc2)n1 | -23 | -29 | -20 | 1 | -18 | 31 | . | .
CC1(C)N=C(N)N=C(N)N1c1ccc(Oc2ccc(Cl)cc2)c(Cl)c1 | 69* | 23 | 23 | 14 | 37 | 65* | 16* | 65*
O=S1(=O)CC(N2CCN(Cc3ccccc3F)CC2)CN1Cc1cn(Cc2ccc(C(F)(F)F)cc2)nn1 (stereo unspecified) | 60* | . | . | 16 | 16 | . | -6 | 14
COc1ccc(CC(=O)Nc2ccc3c(c2)CCC3)cc1OC | 50* | 27 | 25 | -5 | 23 | 8 | -4 | 12
COc1ccc(-n2c(SCC(=O)NNC(=S)Nc3ccc(C)cc3)nnc2-c2ccccc2)cc1 | -29 | . | . | 16 | . | . | . | .
C=C1CCC2C(C)(C)CCC[C@]2(C)[C@H]1CC1=C(O)C(=O)C(CO)=CC1=O (stereo partly specified) | 55* | . | . | 62* | . | . | 46* | 62*
COc1ccc(S(=O)(=O)N2CCC(C(N)=O)(N3CCCCC3)CC2)cc1 | 14 | 11 | -16 | -10 | 15 | 1 | . | .
O=S(=O)(O)c1cccc2c(N=Nc3ccc(O)c4ncccc34)cccc12 | . | 13 | 1 | . | 3 | 12 | . | .
